Results filed as inconclusive are left out. Entries that show only a call come without a potency. Active and inactive are the calls of the source. Calls come from the whole dose curve; as a rule, active = well fitted curve in the direction sought with a large enough effect; inconclusive = small, poorly fitted or top-dose-only effect, or another doubt; inactive = no such curve, though single readings can be large; an effect the other way counts as inactive or inconclusive.
Key:
[1] = target: Thioredoxin reductase 1, cytoplasmic (Rattus norvegicus) (UniProt O89049); experiment: qHTS Assay for Substrates of Mammalian Selenoprotein Thioredoxin Reductase 1 (TrxR1) (AID 488772); conditions: purified TrxR1, NADPH consumption substrate assay; series mostly up to 57.1 µM;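 note: a drop in NADPH fluorescence below the no-compound background marks a TrxR1 substrate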
How it was run: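 In this dual-purpose format, potential substrates are identified from the first fluorescence read after selenite addition, not from the 8-minute delta. Rat enzyme is preincubated with NADPH and then with compound at ~22 deg C.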

[2] = target: Thioredoxin reductase 1, cytoplasmic (Rattus norvegicus) (UniProt O89049); experiment: qHTS Assay for Inhibitors of Mammalian Selenoprotein Thioredoxin Reductase 1 (TrxR1) (AID 488773); conditions: purified TrxR1 enzyme activity; Potency: inhibition; series mostly up to 57.1 µM; note: nearly all actives have a fitted effect of over 40% in size; note: potency is the fitted concentration of half-maximal effect
How it was run: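 Inhibition is scored from the loss of NADPH fluorescence between first and last reads of an 8-min kinetic run. Selenite (400 uM) was the substrate, added after 15 min compound preincubation at room temperature.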

[3] = target: Flap endonuclease 1 (Homo sapiens) (UniProt P39748); experiment: qHTS Validation Assay for the Inhibitors of Human Flap endonuclease 1 (FEN1) (AID 488816); conditions: FEN1 nuclease activity, fluorogenic DNA substrate; series mostly up to 57.1 µM; note: potency is the fitted concentration of half-maximal effect
How it was run: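 Enzyme reagent 10 nM; cpds pinned; 15 min RT preinc.; substrate 50 nM final; reads t=0 and 15 min; no-enzyme buffer wells as neg. control; normalized data, 4-parameter Hill fit.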

[4] = target: M-phase phosphoprotein 8 (Homo sapiens) (UniProt Q99549); experiment: qHTS Validation Assay for Inhibitors for MPP8 Chromodomain Interactions with Methylated Histone Tails (AID 488949); conditions: AlphaScreen MPP8 binding to H3K9me3 peptide; series mostly up to 57.1 µM; note: nearly all actives have a fitted effect of over 55% in size; note: potency is the fitted concentration of half-maximal effect
How it was run: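 Chemiluminescent proximity assay: histidine-tag capture via nickel acceptor beads, biotin peptide via streptavidin donor beads. Protein and peptide each at 50 nM, pH 7.4, with 30 min incubations at room temperature for complex formation, compound exposure and bead binding.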

[5] = target: Chromobox protein homolog 1 (Homo sapiens) (UniProt P83916); experiment: qHTS Validation Assay for Inhibitors of HP1-beta Chromodomain Interactions with Methylated Histone Tails (AID 488953); conditions: HP1-beta chromodomain / methylated histone peptide binding assay; series mostly up to 114 µM; note: nearly all actives have a fitted effect of over 50% in size; note: potency is the fitted concentration of half-maximal effect
How it was run: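 AlphaScreen proximity readout: streptavidin donor and Ni-chelate acceptor beads, 10 ug/mL final, 30 min dark, RT. Complex of 50 nM HP1-beta and 50 nM b-H3(1-18)K9me3 formed 30 min, then compound-treated 30 min; PBS pH 7.4/0.01% Tween-20.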

[6] = target: Transient receptor potential cation channel subfamily V member 1 (Homo sapiens) (UniProt Q8NER1); experiment: HTS Assay for Compounds that Act as Enhancers of the Vanilloid Receptor 1 (AID 488979); conditions: TRPV1-expressing cells, enhancer of channel activity, stimulated with capsaicin at EC20; series mostly up to 41.7 µM
How it was run: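 TRPV1 cells loaded with Fluo-8 calcium dye; compound added and Ca2+ signal (ex 480/em 520 nm) followed 3 min, then capsaicin at EC20 added and read 2 more min to detect enhancement.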

[7] = target: Thyrotropin receptor (Homo sapiens) (UniProt P16473); experiment: qHTS Assay for Antagonists of the Thyroid Stimulating Hormone Receptor (AID 488980); conditions: TSHR-expressing cells, cAMP antagonist read-out; series mostly up to 57.5 µM
How it was run: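 Inhibition of TSH-stimulated cAMP accumulation was quantified by homogeneous time-resolved FRET in TSHR-transfected HEK293 cells. Agonist: TSH, 4 nM final (EC80).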

[8] = target: D(1A) dopamine receptor (Homo sapiens) (UniProt P21728); experiment: HTS Assay for Allosteric Agonists of the Human D1 Dopamine Receptor: Primary Screen for Agonists (AID 488981); conditions: Inducible HEK293 T-REx D1 cells, calcium-flux fluorescence, 180 s kinetic; series mostly up to 41.8 µM
How it was run: (§1)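 Tetracycline-induced HEK293 Trex D1 cells with forced coupling to calcium, loaded with no-wash calcium dye; kinetic fluorescence read 180 s after compound addition for agonism, then a further 180 s after an EC20 dopamine challenge for potentiation.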

[9] = target: D(1A) dopamine receptor (Homo sapiens) (UniProt P21728); experiment: HTS Assay for Allosteric Agonists of the Human D1 Dopamine Receptor: Primary Screen for Potentiators (AID 488982); conditions: HEK293 T-REx D1 inducible cells, calcium flux, kinetic fluorescence; series mostly up to 8.37 µM
How it was run: as §1

[10] = target: D(1A) dopamine receptor (Homo sapiens) (UniProt P21728); experiment: HTS Assay for Allosteric Agonists of the Human D1 Dopamine Receptor: Primary Screen for Antagonists (AID 488983); conditions: D1 receptor cell assay, antagonist mode, qHTS titration; series mostly up to 41.8 µM;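 note: calcium flux response to an EC80 dopamine challenge measured with no-wash dye; nearly all actives have a fitted effect of over 65% in size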
How it was run: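 Calcium flux readout, no-wash dye, inducible HEK293 T-REx D1 line (force-coupled). Compound added after 10 s baseline, 180 s kinetic read; then dopamine at EC80, further 180 s read.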

Chain of M-phase phosphoprotein 8 (Homo sapiens) (Q99549 whole entry, looked up): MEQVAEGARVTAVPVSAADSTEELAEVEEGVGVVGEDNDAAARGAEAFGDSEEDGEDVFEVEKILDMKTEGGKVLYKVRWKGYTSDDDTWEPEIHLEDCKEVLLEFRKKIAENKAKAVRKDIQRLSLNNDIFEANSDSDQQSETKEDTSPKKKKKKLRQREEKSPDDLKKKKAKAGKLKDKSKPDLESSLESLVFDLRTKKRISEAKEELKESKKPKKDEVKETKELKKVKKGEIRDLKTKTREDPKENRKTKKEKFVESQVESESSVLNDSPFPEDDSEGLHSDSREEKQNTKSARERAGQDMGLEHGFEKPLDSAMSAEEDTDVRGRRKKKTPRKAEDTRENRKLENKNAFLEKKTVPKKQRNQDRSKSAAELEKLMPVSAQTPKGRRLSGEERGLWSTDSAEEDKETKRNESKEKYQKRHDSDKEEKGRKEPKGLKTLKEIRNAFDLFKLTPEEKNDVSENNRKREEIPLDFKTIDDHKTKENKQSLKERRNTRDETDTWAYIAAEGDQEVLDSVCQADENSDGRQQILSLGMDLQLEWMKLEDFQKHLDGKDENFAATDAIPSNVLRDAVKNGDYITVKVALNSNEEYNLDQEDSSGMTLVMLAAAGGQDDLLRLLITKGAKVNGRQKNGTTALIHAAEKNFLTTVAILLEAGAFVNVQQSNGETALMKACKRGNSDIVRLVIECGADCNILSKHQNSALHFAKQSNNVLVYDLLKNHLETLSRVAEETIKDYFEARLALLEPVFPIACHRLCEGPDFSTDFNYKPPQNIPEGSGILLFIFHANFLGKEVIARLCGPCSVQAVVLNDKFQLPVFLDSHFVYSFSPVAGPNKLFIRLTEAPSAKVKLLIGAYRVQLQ
Chain of Thioredoxin reductase 1, cytoplasmic (Rattus norvegicus) (O89049 whole entry, looked up): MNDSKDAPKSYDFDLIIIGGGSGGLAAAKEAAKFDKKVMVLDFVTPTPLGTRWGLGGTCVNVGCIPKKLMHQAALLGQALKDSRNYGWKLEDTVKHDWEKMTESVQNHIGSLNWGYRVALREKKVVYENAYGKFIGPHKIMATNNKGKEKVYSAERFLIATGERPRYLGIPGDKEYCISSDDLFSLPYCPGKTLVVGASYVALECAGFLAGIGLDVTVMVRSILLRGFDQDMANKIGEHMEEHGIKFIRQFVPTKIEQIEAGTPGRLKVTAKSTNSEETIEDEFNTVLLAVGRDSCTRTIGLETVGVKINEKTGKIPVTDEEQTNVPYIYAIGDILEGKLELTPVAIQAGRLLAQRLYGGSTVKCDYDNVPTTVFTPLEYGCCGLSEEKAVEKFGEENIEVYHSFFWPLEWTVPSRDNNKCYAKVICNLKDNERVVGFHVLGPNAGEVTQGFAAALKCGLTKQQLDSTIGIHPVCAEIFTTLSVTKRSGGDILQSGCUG
Chain of Transient receptor potential cation channel subfamily V member 1 (Homo sapiens) (Q8NER1 whole entry, looked up): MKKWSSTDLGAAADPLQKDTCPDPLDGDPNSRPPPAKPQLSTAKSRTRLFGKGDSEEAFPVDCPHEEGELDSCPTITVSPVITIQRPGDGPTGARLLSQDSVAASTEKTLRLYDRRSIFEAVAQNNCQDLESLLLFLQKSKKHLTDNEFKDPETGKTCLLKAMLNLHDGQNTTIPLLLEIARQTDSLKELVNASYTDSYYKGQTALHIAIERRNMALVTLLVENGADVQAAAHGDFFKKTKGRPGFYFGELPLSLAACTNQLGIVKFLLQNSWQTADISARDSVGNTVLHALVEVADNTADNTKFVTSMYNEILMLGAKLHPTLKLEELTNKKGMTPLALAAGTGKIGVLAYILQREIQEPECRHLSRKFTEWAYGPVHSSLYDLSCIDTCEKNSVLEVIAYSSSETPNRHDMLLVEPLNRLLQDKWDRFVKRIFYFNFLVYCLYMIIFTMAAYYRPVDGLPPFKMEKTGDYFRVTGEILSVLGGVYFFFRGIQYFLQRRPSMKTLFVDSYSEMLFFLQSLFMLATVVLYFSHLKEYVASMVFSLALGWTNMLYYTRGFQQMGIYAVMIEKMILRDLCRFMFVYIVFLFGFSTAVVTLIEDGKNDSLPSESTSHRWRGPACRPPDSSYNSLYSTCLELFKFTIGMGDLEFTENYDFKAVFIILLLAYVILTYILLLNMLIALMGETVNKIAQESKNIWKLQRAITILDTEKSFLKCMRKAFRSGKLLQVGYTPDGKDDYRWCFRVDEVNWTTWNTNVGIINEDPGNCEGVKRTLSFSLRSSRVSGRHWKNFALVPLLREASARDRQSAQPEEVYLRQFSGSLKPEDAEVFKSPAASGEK
Chain of Chromobox protein homolog 1 (Homo sapiens) (P83916 whole entry, looked up): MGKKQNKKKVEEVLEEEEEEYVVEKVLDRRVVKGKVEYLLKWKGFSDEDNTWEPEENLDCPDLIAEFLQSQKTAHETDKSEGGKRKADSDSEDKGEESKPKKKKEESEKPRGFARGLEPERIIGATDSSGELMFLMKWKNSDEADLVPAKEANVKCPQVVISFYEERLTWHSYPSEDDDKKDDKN
Chain of Flap endonuclease 1 (Homo sapiens) (P39748 whole entry, looked up): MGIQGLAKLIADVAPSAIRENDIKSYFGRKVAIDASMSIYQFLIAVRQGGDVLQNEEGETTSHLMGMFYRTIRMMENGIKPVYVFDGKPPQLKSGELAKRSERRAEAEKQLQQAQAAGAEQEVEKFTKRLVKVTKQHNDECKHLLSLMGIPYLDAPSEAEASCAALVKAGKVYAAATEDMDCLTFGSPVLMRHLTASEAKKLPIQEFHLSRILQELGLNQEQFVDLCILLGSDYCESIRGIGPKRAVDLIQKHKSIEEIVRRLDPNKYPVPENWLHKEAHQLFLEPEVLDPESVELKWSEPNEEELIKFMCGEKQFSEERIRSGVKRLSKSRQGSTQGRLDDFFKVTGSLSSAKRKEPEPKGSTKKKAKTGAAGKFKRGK
Chain of D(1A) dopamine receptor (Homo sapiens) (P21728 whole entry, looked up): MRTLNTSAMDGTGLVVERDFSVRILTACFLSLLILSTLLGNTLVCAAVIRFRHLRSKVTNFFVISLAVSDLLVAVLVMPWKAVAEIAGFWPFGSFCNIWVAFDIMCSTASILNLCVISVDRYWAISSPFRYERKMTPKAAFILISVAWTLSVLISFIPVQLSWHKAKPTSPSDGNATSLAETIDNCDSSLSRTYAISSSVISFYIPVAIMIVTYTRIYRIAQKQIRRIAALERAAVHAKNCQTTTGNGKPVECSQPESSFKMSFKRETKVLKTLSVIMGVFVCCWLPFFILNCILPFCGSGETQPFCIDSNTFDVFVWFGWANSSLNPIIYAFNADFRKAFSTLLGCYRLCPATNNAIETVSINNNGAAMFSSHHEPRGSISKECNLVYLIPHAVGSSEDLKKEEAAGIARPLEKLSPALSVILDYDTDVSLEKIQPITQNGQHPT
Chain of Thyrotropin receptor (Homo sapiens) (P16473 whole entry, looked up): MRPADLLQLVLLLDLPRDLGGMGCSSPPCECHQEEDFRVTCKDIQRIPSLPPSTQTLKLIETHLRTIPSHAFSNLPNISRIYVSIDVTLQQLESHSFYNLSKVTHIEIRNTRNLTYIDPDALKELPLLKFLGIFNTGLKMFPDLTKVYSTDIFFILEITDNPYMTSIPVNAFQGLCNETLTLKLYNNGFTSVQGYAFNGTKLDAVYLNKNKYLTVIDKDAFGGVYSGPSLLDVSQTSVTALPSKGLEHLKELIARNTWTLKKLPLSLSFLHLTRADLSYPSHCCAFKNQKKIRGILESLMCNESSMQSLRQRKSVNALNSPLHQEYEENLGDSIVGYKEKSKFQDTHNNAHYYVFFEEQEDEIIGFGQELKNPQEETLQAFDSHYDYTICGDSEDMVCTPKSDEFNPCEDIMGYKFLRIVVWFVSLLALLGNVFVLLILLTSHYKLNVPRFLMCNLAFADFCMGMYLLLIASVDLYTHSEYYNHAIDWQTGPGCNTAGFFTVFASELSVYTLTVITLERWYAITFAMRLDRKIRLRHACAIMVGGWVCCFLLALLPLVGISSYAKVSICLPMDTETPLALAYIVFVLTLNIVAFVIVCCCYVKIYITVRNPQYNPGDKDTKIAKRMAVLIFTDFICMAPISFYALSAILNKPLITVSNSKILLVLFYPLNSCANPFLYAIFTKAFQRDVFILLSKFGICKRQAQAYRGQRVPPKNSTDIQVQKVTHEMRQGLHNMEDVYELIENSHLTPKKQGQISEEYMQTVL

Compound	outcome [1]	Potency [2]	Potency [3]	Potency [4]	Potency [5]	outcome [6]	outcome [7]	outcome [8]	outcome [9]	outcome [10]
CC(=O)[C@H]1CC[C@H]2[C@@H]3CCC4=CC(=O)CC[C@]4(C)[C@H]3CC[C@]12C	inactive	inactive	inactive	inactive	inactive	inactive	inactive	inactive	inactive	
N[C@@H](Cc1ccc(O)c(O)c1)C(=O)O	inactive	29.9 µM (active)	3.77 µM (active)	7.52 µM (active)	31.6 µM (active)			inactive	inactive	inactive
CC1CC2C3CCC4=CC(=O)C=C[C@]4(C)[C@@]3(F)[C@@H](O)C[C@]2(C)[C@@]1(O)C(=O)CO (some centres undefined)	inactive	inactive	inactive	inactive	inactive			inactive	inactive	inactive
CCN(CC)CCn1c(=O)c(Cc2ccc(OC)cc2)nc2ccccc21	inactive	inactive		inactive	inactive			inactive	inactive	inactive
CC1=C(C(=O)O)N2C(=O)[C@@H](NC(=O)C(N)c3ccccc3)[C@H]2SC1 (some centres undefined)	inactive	inactive	inactive		inactive	inactive		inactive	inactive	inactive
OCc1ccc(-c2nn(Cc3ccccc3)c3ccccc23)o1	inactive		inactive	25.1 µM (active)	39.8 µM (active)	inactive	inactive	inactive	inactive	inactive
O=C(O)C1CCCN(CCC=C(c2ccccc2)c2ccccc2)C1 (centres undefined)	inactive	inactive	inactive	inactive	inactive	inactive	inactive	inactive	inactive	inactive
CC(C)NCC(O)c1ccc(NS(C)(=O)=O)cc1 (centres undefined)	inactive	inactive	inactive	inactive	inactive	inactive	inactive	inactive	inactive	inactive
Cc1ccc(S(=O)(=O)N[C@@H](Cc2ccccc2)C(=O)CCl)cc1	inactive	21.2 µM (active)	inactive	inactive	inactive	inactive	inactive	inactive	inactive	
NC(=O)c1ccc2[nH]ccc2c1	inactive	inactive	inactive	inactive	inactive			inactive	inactive	inactive
Nc1nc(N)c2nc(CNc3ccc(C(=O)NC(CCC(=O)O)C(=O)O)cc3)cnc2n1 (centres undefined)		inactive	inactive			inactive	inactive	inactive	inactive	inactive
COc1cc2ncnc(Nc3cccc(Cl)c3)c2cc1OC	inactive	inactive	inactive	inactive	inactive	inactive	inactive	inactive	inactive	inactive
NC(=O)c1cccc(N)c1	inactive	inactive	inactive	inactive	inactive	inactive	inactive	inactive	inactive	inactive
CCN(CC)CC#CCOC(=O)C(O)(c1ccccc1)C1CCCCC1 (centres undefined)	inactive	inactive	inactive	inactive	inactive	inactive	inactive	inactive		inactive
CCCCS(=N)(=O)CCC(N)C(=O)O (centres undefined)	inactive	inactive	inactive	inactive	inactive	inactive	inactive	inactive	inactive	inactive
CCN1CCCC1CNC(=O)c1cc(S(N)(=O)=O)ccc1OC (centres undefined)	inactive	inactive	inactive	inactive	inactive	inactive	inactive	inactive	inactive	
CC(C)(C)NC(=O)[C@H]1CC[C@H]2[C@@H]3CC[C@H]4NC(=O)C=C[C@]4(C)[C@H]3CC[C@]12C				inactive		inactive				
COc1cc2nc(N3CCCN(C)CC3)nc(NC3CCN(Cc4ccccc4)CC3)c2cc1OC	inactive	inactive		inactive				inactive	inactive	inactive

— PubChem BioAssay (NCATS)
